Measurements: PubChem BioAssay (Tox21)
Inconclusive results are not listed. The source made the active and inactive calls. Unless noted, calls follow the shape of the dose curve; as a rule, active = well fitted curve in the direction sought with a large enough effect in the repeat runs; inconclusive = weak or mixed curves; inactive = no such curve, though single readings can be large; an effect the other way counts as inactive or inconclusive.

Tests used:
[1] = qHTS assay to identify small molecule agonists of the peroxisome proliferator-activated receptor delta (PPARd) signaling pathway - cell viability counter screen (AID 743211); also: nearly all actives have a fitted effect of over 55% in size
How it was run: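 PPARd-bla HEK293H cells (3000/well) were pre-incubated 5 h at 37 C, then exposed to compound for 17 h at 37 C. After 2 h with LiveBLAzer substrate, CellTiter-Glo was added to the same wells; luminescence read after 30 min at room temperature.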

[2] = qHTS assay to identify small molecule antagonists of the peroxisome proliferator-activated receptor delta (PPARd) signaling pathway - cell viability counter screen (AID 743213); also: nearly all actives have a fitted effect of over 50% in size
How it was run: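 PPARd-bla HEK293H cells were treated with compounds plus agonist L165041 (300 nM final) for 17 h at 37 C. Viability was then read in the same wells by CellTiter-Glo luminescence after 30 min at room temperature.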

[3] = molecular target: Bile acid receptor (Homo sapiens) (UniProt Q96RI1); test: qHTS assay to identify small molecule antagonists of the farnesoid-X-receptor (FXR) signaling pathway (AID 743217; active = well fitted inhibition curve with a large enough effect in the signal ratio in the repeat runs, not every such curve was filed as active; the % refers to the signal ratio)
Chain of Bile acid receptor (Homo sapiens) (Q96RI1 whole entry, looked up): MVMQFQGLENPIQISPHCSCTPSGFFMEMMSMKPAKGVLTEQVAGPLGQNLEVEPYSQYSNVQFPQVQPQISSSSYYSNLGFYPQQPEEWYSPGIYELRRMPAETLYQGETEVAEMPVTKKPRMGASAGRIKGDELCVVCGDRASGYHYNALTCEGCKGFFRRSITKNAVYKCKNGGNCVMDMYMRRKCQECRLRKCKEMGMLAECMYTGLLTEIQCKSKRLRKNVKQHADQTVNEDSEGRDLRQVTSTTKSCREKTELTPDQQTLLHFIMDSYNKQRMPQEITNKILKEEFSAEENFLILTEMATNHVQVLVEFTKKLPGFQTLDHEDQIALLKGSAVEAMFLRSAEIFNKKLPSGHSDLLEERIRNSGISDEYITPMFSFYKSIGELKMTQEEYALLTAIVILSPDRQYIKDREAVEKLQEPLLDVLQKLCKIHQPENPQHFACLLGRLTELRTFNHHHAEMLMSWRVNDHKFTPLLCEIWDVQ
How it was run: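 Antagonist mode: chenodeoxycholic acid at 50 uM final stimulates a UAS-driven beta-lactamase reporter in HEK 293T FXR-bla cells during 16 h, 37C compound exposure. Read-out is FRET substrate fluorescence after 2 h at room temperature.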

[4] = qHTS assay to identify small molecule agonists of the farnesoid-X-receptor (FXR) signaling pathway - cell viability counter screen (AID 743218); also: nearly all actives have a fitted effect of over 45% in size
How it was run: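 Viability counter screen in the same wells: CellTiter-Glo luminescence, 30 min room-temperature incubation, measured after the beta-lactamase read. Cells were GeneBLAzer FXR-UAS-bla HEK 293T, compound-treated 16 h at 37C.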

[5] = molecular target: Bile acid receptor (Homo sapiens) (UniProt Q96RI1); test: qHTS assay to identify small molecule agonists of the farnesoid-X-receptor (FXR) signaling pathway (AID 743220; active = well fitted activation curve with a large enough effect in the signal ratio in the repeat runs, not every such curve was filed as active; the % refers to the signal ratio)
How it was run: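 FXR-UAS-bla HEK 293T cells carrying a UAS-driven beta-lactamase reporter were plated for 5 h at 37C/5% CO2, then exposed to DMSO-dissolved Tox21 10K compounds for 16 h at 37C. A LiveBLAzer B/G FRET substrate was loaded for 2 h at room temperature before fluorescence reading.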

[6] = qHTS assay to identify small molecule antagonists of the farnesoid-X-receptor (FXR) signaling pathway - cell viability counter screen (AID 743221; active = well fitted cell-killing curve with a large enough effect in the repeat runs, not every such curve was filed as active; also: nearly all actives have a fitted effect of over 50% in size)
How it was run: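 GeneBLAzer FXR-UAS-bla HEK 293T cells, compound plus chenodeoxycholic acid (50 uM final), 16 h at 37 C. CellTiter-Glo added to the same wells after the beta-lactamase read; luminescence read after 30 min at room temperature as viability.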

[7] = molecular target: Vitamin D3 receptor (Homo sapiens) (UniProt P11473); test: qHTS assay to identify small molecule agonists of the vitamin D receptor (VDR) signaling pathway (AID 743222; calls by dose curve)
Chain of Vitamin D3 receptor (Homo sapiens) (P11473 whole entry, looked up): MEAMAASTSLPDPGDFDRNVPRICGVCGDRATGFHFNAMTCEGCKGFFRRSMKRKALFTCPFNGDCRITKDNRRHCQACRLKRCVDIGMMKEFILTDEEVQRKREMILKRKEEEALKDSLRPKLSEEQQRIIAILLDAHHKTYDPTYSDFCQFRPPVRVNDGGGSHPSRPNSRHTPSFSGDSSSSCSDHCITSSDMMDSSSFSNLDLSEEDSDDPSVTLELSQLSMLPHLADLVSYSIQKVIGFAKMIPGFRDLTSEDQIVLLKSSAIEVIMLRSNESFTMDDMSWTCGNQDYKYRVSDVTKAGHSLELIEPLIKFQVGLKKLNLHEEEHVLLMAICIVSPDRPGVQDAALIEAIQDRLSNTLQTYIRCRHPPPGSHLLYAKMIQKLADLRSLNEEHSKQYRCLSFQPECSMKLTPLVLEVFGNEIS
How it was run: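 Agonist mode, beta-lactamase reporter: fluorescence from LiveBLAzer B/G FRET substrate (2 h, room temperature) read after 16 h compound treatment at 37 C of VDR-bla cells, which were pre-incubated 4 h after seeding.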

[8] = molecular target: Vitamin D3 receptor (Homo sapiens) (UniProt P11473); test: qHTS assay to identify small molecule antagonists of the vitamin D receptor (VDR) signaling pathway (AID 743223; active = well fitted inhibition curve with a large enough effect in the signal ratio in the repeat runs, not every such curve was filed as active; the % refers to the signal ratio)
How it was run: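 VDR-bla cells were treated with compound plus 3 nM final 1alpha,25-dihydroxyvitamin D3 for 16 h at 37C. Beta-lactamase reporter read by B/G FRET substrate fluorescence after 2 h at room temperature. qHTS format.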

[9] = qHTS assay to identify small molecule antagonists of the vitamin D receptor (VDR) signaling pathway - cell viability counter screen (AID 743225); also: nearly all actives have a fitted effect of over 50% in size
How it was run: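 VDR-UAS-bla HEK 293T cells were plated and incubated 4 h at 37C, then dosed with compound plus 3 nM (final) 1-alpha,25-dihydroxyvitamin D3 for 16 h. After the 2 h beta-lactamase read, viability in the same wells was read as CellTiter-Glo luminescence after 30 min at room temperature.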

[10] = qHTS assay to identify small molecule agonists of the NFkB signaling pathway (AID 1159509; active = well fitted curve in the direction sought with a large enough effect in the signal ratio in the repeat runs, not every such curve was filed as active; the % refers to the signal ratio; also: series mostly up to about 61 µM)
How it was run: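 Beta-lactamase reporter assay run in quantitative high-throughput format on an NF-kB-responsive ME-180 line, with 5 hr compound treatment and a FRET-based blue/green fluorescence readout.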

[11] = qHTS assay to identify small molecule agonists of the NFkB signaling pathway - cell viability counter screen (AID 1159515; calls by dose curve; also: series mostly up to about 61 µM; nearly all actives have a fitted effect of over 55% in size)
How it was run: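 Read by CellTiter-Glo luminescence (30 min, room temperature) in the wells also used for the beta-lactamase FRET read. ME-180 NFkB-bla cells at 2,000 per well were plated overnight, then exposed to compound for 5 hr at 37 C.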

[12] = qHTS assay to identify small molecule agonists of the endoplasmic reticulum stress response signaling pathway - cell viability counter screen (AID 1159517; calls by dose curve;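 also: HeLa cells carrying an ER stress response element beta-lactamase reporter; series mostly up to about 61 µM; nearly all actives have a fitted effect of over 50% in size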)
How it was run: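 Steps: seed 1,500 ESRE-bla HeLa cells per well; incubate overnight at 37 C, 5% CO2; add compounds in DMSO for 5 hr; run FRET substrate 2 hr RT; add CellTiter-Glo, wait 30 min, read luminescence.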

[13] = qHTS assay to identify small molecule antagonists of the retinoid-related orphan receptor gamma (ROR-gamma) signaling pathway - cell viability counter screen (AID 1159520); also: nearly all actives have a fitted effect of over 50% in size
How it was run: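 Tet-on ROR gamma CHO cells were given compounds for 2 hr, then doxycycline hyclate at 1 uM final, and incubated 16 hr at 37 C. Viability was measured as ATP content by CellTiter-Glo luminescence.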

[14] = molecular target: Nuclear receptor ROR-gamma (Homo sapiens) (UniProt P51449); test: qHTS assay to identify small molecule antagonists of the retinoid-related orphan receptor gamma (ROR-gamma) signaling pathway (AID 1159521)
How it was run: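 Tet-on ROR-gamma CHO cells with ROR response element-luciferase reporter; compounds added 2 hr before 1 uM doxycycline induction, then 16 hr at 37 C. Antagonism scored as decreased ONE-Glo luminescence.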

[15] = qHTS assay to identify small molecule agonists of the AP-1 signaling pathway - cell viability counter screen (AID 1159525; calls by dose curve; also: nearly all actives have a fitted effect of over 55% in size)
How it was run: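 Same-well cytotoxicity counter screen of the Tox21 10K library in ME-180 cells. The readout is ATP-dependent luminescence after 5 h compound treatment. Data are normalised to DMSO and tetra n-octyl ammonium bromide controls.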

[16] = qHTS assay to identify small molecule agonists of the AP-1 signaling pathway (AID 1159526; calls by dose curve)
[17] = molecular target: Peroxisome proliferator-activated receptor delta (Homo sapiens) (UniProt Q03181); test: qHTS assay to identify small molecule agonists of the peroxisome proliferator-activated receptor delta (PPARd) signaling pathway (AID 743212; calls by dose curve)
Chain of Peroxisome proliferator-activated receptor delta (Homo sapiens) (Q03181 whole entry, looked up): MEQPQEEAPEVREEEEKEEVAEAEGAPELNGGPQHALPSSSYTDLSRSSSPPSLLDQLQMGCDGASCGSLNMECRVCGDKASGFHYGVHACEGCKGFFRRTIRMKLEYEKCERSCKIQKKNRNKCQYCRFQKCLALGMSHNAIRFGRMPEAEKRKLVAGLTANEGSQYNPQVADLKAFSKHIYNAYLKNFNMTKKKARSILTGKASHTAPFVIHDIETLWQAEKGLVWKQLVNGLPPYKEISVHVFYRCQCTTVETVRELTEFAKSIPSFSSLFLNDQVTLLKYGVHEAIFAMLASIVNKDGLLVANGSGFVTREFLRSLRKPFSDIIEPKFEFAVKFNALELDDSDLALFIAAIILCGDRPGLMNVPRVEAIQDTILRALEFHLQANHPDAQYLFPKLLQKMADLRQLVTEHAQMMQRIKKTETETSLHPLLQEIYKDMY
How it was run: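 Read-out: beta-lactamase FRET fluorescence after 2 h room-temperature incubation with LiveBLAzer B/G substrate. Cells were HEK293H carrying a UAS-bla reporter for PPARd, treated at 37 C with DMSO-dissolved compounds.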

[18] = molecular target: Peroxisome proliferator-activated receptor delta (Homo sapiens) (UniProt Q03181); test: qHTS assay to identify small molecule antagonists of the peroxisome proliferator-activated receptor delta (PPARd) signaling pathway (AID 743215; active = well fitted inhibition curve with a large enough effect in the signal ratio in the repeat runs, not every such curve was filed as active; the % refers to the signal ratio;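 also: cells stimulated with agonist L165041 at 300 nM final during compound exposure; series mostly up to about 62 µM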)
How it was run: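 Agonist L165041 (300 nM final) added with compound to PPARd-bla HEK293H UAS-bla reporter cells; 17 h incubation at 37 C. Read-out: LiveBLAzer FRET substrate, 2 h at room temperature, fluorescence intensity.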

[19] = qHTS assay to identify small molecule agonists of the vitamin D receptor (VDR) signaling pathway - cell viability counter screen (AID 743224)
How it was run: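 Counter screen run in the same wells as the VDR-bla reporter assay: CellTiter-Glo luminescence, 30 min at room temperature, after 16 h compound treatment at 37C of cells pre-plated for 4 h.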

Measured: Potency

CN1C(=O)CN=C(c2ccccc2)c2cc(Cl)ccc21
not listed: [17] | [18] | [19]
inactive: all other assays above

CC(C)OC(=O)Nc1cccc(Cl)c1
not listed: [12] | [13] | [16]
inactive: all other assays above

CN=C=S
not listed: [14]
inactive: all other assays above

CCOP(OCC)OCC
not listed: [7] | [8] | [12] | [17] | [18]
inactive: all other assays above

NCCc1ccc(O)cc1
not listed: [3] | [5] | [7] | [8]
inactive: all other assays above

C1CN2CCN1CC2
not listed: [3] | [5] | [17] | [18] | [19]
inactive: all other assays above

Nc1c(Cl)c(Cl)nc(C(=O)O)c1Cl
not listed: [3] | [5] | [7] | [8] | [12] | [13]
inactive: all other assays above

CCCCCCCCCl
not listed: [12] | [14]
inactive: all other assays above

CC(C)=C[C@@H]1[C@@H](C(=O)OCc2coc(Cc3ccccc3)c2)C1(C)C
not listed: [3] | [9] | [14] | [19]
inactive: all other assays above

O=c1[nH]c2ccccc2c(=O)o1
not listed: [12] | [13] | [19]
inactive: all other assays above

Nc1ccc(Oc2ccc(N)cc2)cc1
not listed: [3] | [5] | [7] | [8]
inactive: all other assays above

C=C(C)CCl
not listed: [12]
inactive: all other assays above

CCOP(=S)(OCC)SCCSCC
not listed: [3] | [5] | [7] | [8] | [12]
inactive: all other assays above

CCCCN(CC)C(=O)SCCC
not listed: [13] | [19]
inactive: all other assays above

O=[N+]([O-])c1ccc([As](=O)(O)O)cc1
not listed: [3] | [5] | [14] | [19]
inactive: all other assays above

CC1C=[C-]C=C1.[C-]#[O+].[C-]#[O+].[C-]#[O+].[Mn]
not listed: [4]
inactive: all other assays above

CC(C)C#N
not listed: [3] | [5] | [7] | [8] | [12] | [19]
inactive: all other assays above

CCCCCOC(=O)c1ccccc1C(=O)OCCCCC
not listed: [3] | [5] | [16] | [17] | [18]
inactive: all other assays above

CC(C)OC(=O)Nc1ccccc1
not listed: [3] | [5] | [17] | [18] | [19]
inactive: all other assays above
